Test results published in PubChem BioAssay AID1028 (SRMLSC, 2008).
Measured potencies and affinities stand elsewhere. A number with no mark means an inactive call.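 Rule for the calls: active = enzyme inhibitor confirmed by dose series, half-maximal inhibitory concentration at most 40 µM; inactive = the rest.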

Each molecule was assayed against diphosphomevalonate decarboxylase (Streptococcus pneumoniae D39) (UniProt Q9FD53) (assay: S. pneumoniae DPM-DC inhibition retest, confirmation, biochemical, cuvette format, coupled NADH fluorescence (AID 1028)). Conditions: purified DPM-DC, rate, at 50 µM, hits give high values.

Row | Structure (SMILES) | inhibition [%]
1 | COc1ccc2oc(-c3ccc(N)cc3)nc2c1 | 7.74
2 | CCCN(CCC)C(=O)c1ccccc1-n1sc2ccccc2c1=O | 14.3
3 | CCN(CC)C(=O)c1ccccc1-n1sc2ccccc2c1=O | 14.9
4 | COc1ccc2oc(-c3ccc([N+](=O)[O-])cc3)nc2c1 | 1.63
5 | COc1ccc2oc(-c3cc(C)ccc3C)nc2c1 | 2.66
6 | COc1ccc(OC)c(-c2nc3cc(N)ccc3o2)c1 | 10.3
7 | Cc1ccccc1-c1nc2cc(N)ccc2o1 | 6.79
8 | Cc1ccc(C)c(-c2nc3cc([N+](=O)[O-])ccc3o2)c1 | 1.75
9 | COc1ccc2nc(-c3cc(C)ccc3C)oc2c1 | 1.13
10 | COc1ccc2oc(-c3ccc(F)cc3)nc2c1 | 1.68
11 | Nc1ccc2oc(-c3ccc(Cl)cc3)nc2c1 | 12.8
12 | Nc1ccc2oc(-c3cccc(F)c3)nc2c1 | 10.4
13 | O=C(c1ccccc1-n1sc2ccccc2c1=O)N1CCCCC1 | 16.1
14 | COc1ccc2nc(-c3ccc(F)cc3)oc2c1 | 4.34
15 | COc1ccc2oc(-c3ccncc3)nc2c1 | -0.2
16 | Clc1cccc(-c2nc3ccccc3o2)c1 | 1.68
17 | COc1ccccc1-c1nc2ccccc2o1 | 6.39
18 | O=C(NC1CC1)c1ccccc1-n1sc2ccccc2c1=O | 8
19 | COc1ccc(OC)c(-c2nc3cc(OC)ccc3o2)c1 | 2.12
20 | Cc1cccc(-c2nc3ccccc3o2)c1 | 5.31
21 | COc1ccc(-c2nc3cc(N)ccc3o2)cc1 | 13.2
22 | Cc1ccccc1-c1nc2cccc(N)c2o1 | -2.22
23 | COc1ccccc1-c1nc2cc(N)ccc2o1 | 14.5
24 | COc1ccc2oc(-c3cccc([N+](=O)[O-])c3)nc2c1 | 7.59
